# Data reported in PubChem BioAssay AID1347416 (National Center for Advancing Translational Sciences (NCATS), 2020).
# The whole screen tested about 4,100 compounds, of which about 1,600 (39%) were called active. Not shown: some 25% with an inconclusive outcome. The call rests on the fitted dose curve; in most records, active means well fitted inhibition curve with a large enough effect; inconclusive means small, poorly fitted or top-dose-only effect; inactive means no such curve, though single readings can be large or run the other way. Some of the results follow.
# Test: qHTS Validation assay for Inhibitors of Plasmodium falciparum Dd2 growth in vitro; further: nearly all actives have a fitted effect of over 70% in size
# Details: P. falciparum Dd2 in RBCs, SYBR Green growth, 72 h; series mostly up to 28.7 µM; activity change, negative = inhibition: at the top concentration
# Procedure, shortened: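 P. falciparum Dd2-infected red blood cells (2.5% hematocrit, 0.3% parasitemia) grown 72 h at 37 °C under 5% O2 with compounds in a titration, 29 uM to 0.5 nM final. Growth read as SYBR Green-1 fluorescence after ~16 h lysis; artesunate 300 nM as positive control.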
# On the % scale 0 is the no-effect control and ±100 the full control effect; potency means the concentration at half of the fitted maximal effect.
Compound,"activity change, negative = inhibition",Potency
COCc1nc2nc(-c3ccccc3)c(Nc3ccc(F)cc3)cc2n1C,-2.2% [at 43.1 µM] (inactive),
Cc1nc2cc(N3CCCC(C(=O)NCCN4CCCCCC4)C3)cnc2nc1C (stereo not drawn),-6.29% (inactive),
COc1cccc(N2CCN(c3nc(C(=O)NCc4cccc(C)c4)cs3)CC2)c1,16.3% (inactive),
CCOC(=O)c1c(S(=O)(=O)N2CCCC(C(=O)N3CCN(c4cc(C)ccc4C)CC3)C2)c(C)n(C)c1C (stereo not drawn),,1.5 µM (active)
COc1cc(OC)cc(C(=O)N2CCC(c3nc(C4CCOC4)no3)CC2)c1 (stereo not drawn),12.6% (inactive),
CC(=O)Nc1ccc(NC(=O)c2c(C)oc3ccn(Cc4ccc(F)cc4)c(=O)c23)cc1,,10.6 µM (active)
CCc1cccc(NC(=O)C(Cc2ccccc2)NS(=O)(=O)c2ccc3c(c2)oc(=O)n3C)c1 (stereo not drawn),5.42% (inactive),
CC1(C)C(=O)N(Cc2ccccc2)[C@H]2CN(CC3CCOCC3)C[C@@H]2[S+]1(=O)[O-],7.69% [at 43.1 µM] (inactive),
COC(=O)c1cnn(-c2ccc(C(=O)Nc3ccc(OC(F)(F)F)cc3)cc2)c1N,,4.73 µM (active)
O=C(CCC[C@H]1NC[C@@H]2C[C@H]1CN(Cc1ccccc1)C2)NCCCN1CCCc2ccccc21,,10.6 µM (active)
COc1ccc(OC)c(C2Nc3c(C)cc(C)cc3-c3cc(C)nn32)c1 (stereo not drawn),-26.2% (inactive),
CCc1ccc(N2CC(c3noc(-c4nccc5ccccc45)n3)CC2=O)cc1 (stereo not drawn),9.68% (inactive),
COc1cc(C#Cc2c(-c3cncn3C)n(C)c3ccc(-c4ccc(OC)c(OC)c4)cc23)cc(OC)c1,,4.73 µM (active)
COc1cccc(CC(=O)NCCn2ccn3nc(-c4ccc(C)cc4C)cc3c2=O)c1,-12.7% (inactive),
CCN(CC)S(=O)(=O)c1ccc(NC(=O)CCc2c(C)nc3cc(-c4ccc(Cl)cc4)nn3c2C)cc1,,4.73 µM (active)
COc1ccc(-c2ccc(SCc3ccccn3)nn2)cc1OC,-0.343% (inactive),
Nc1nc(-c2ccccn2)nc(N)c1Cc1ccccc1F,,13.3 µM (active)
Cc1oc(C(C)C)cc1C(=O)N1CC[C@](C)(O)[C@@H](O)C1,77.2% (inactive),
COc1ccccc1CNC(=O)c1cc2c(s1)CCN(C(=O)c1ccc(C)cc1)C2,-15.5% (inactive),
Oc1ccccc1-c1cc(-c2cccnc2)c2cncn2c1,,1.72 µM (active)
CCOC(=O)C1CCN(Cc2cc(Cl)c3ccccc3c2O)CC1,,1.88 µM (active)
O=C(NCc1nc2ccccc2[nH]1)C1=C[C@@H](c2ccccc2)C[C@@H](OCCCCO)O1,20.8% (inactive),
O=C(O)COc1ccc(-c2nccc3c2C(=O)N(Cc2ccccc2)CC(CNC(=O)c2ccc(F)cc2)O3)cc1 (stereo not drawn),-17.6% (inactive),
O=C(Nc1cccc2ccccc12)O[C@@H]1CO[C@H]2[C@@H]1OC[C@@H]2n1nnnc1-c1ccc(-c2ccccc2)cc1,36.3% (inactive),

Compound,"activity change, negative = inhibition",Potency
Cc1cc(N(C)Cc2ccccc2)nc2cc(O)ccc12,,2.37 µM (active)
COC(=O)CNC(=O)N1CCCCC1c1nc(CCOc2cccc(C)c2)no1 (stereo not drawn),17.4% (inactive),
COc1cccc(-c2noc(CCCc3nc(-c4cccnn4)no3)n2)c1,48.1% (inactive),
O=C(NC1CCCC1)c1ccc(OC2CCN(CCCC(F)(F)F)CC2)c(Cl)c1,,9.44 µM (active)
COc1ccc(CCN(C)C(=S)Nc2cccc(C)c2)cc1OC,,2.11 µM (active)
O=C(Nc1ccc2c(N3CCCCC3)ncnc2c1)c1ccc(F)c(F)c1,,4.73 µM (active)
CC(C)c1ccccc1NC(=O)Cn1cccc1-c1nc(-c2ccccc2)no1,,4.22 µM (active)
CN(C)Cc1c(O)ccc2oc(Cc3ccccc3)cc12,,0.422 µM (active)
COc1ccccc1CN1CCOCC2(C1)CN([S+](=O)([O-])c1ccccc1)C2,,12.2 µM (active)
Cc1ccccc1-c1nccn2c(C3CN(Cc4ccccc4O)C3)ncc12,,5.44 µM (active)
Cc1ccc(NC(=O)c2c(C)oc3ccc(O)c(CN(C)Cc4ccccc4)c23)c(C)c1,,5.96 µM (active)
CC(C)c1ccc(C2c3[nH]c4ccccc4c3C[C@H]3C(=O)N(c4ccccc4C(=O)N4CCC(C(=O)O)CC4)C(=O)N23)cc1 (stereo partly drawn),,6.68 µM (active)
Oc1ccc(Br)cc1-c1cc(-c2ccc(Cl)cc2)n[nH]1,,2.66 µM (active)
COc1cc2nc(NCCc3cccc(C)c3)n3nc(-c4ccccc4)nc3c2cc1OC,,0.842 µM (active)
CCOc1ccc(NC(=O)c2oc3ccccc3c2NC(=O)c2cc(C)cc(C)c2)cc1,-26.5% (inactive),
Oc1c(CN2CCCC2)cc(COCc2ccccc2)c2cccnc12,,6.68 µM (active)
COc1cc(C2CC(=O)Nc3cc4c(cc32)OCCO4)cc(Br)c1OC (stereo not drawn),,5.31 µM (active)
CCNC(=O)N1CCCCCC1CN1CCc2ccccc2C1 (stereo not drawn),-9.47% (inactive),
Cc1cc(Nc2ccccc2)nc2cc(O)ccc12,,0.422 µM (active)
O=C(Nc1ccc(C(F)(F)F)cc1)N1CCN(c2ccnc3cc(Cl)ccc23)CC1,,5.31 µM (active)
CCOc1ccccc1NC(C)C(=O)Nc1cc(C(F)(F)F)ccc1N1CCOCC1 (stereo not drawn),,2.66 µM (active)
CCOC(=O)C1=C(C)NC(=O)CC1c1cc(OC)c(OC)cc1Br (stereo not drawn),,5.31 µM (active)
O=C(Nc1ccc(F)cc1F)N1CCOc2ccc(CN3CCc4ccccc4C3)cc2C1,,16.8 µM (active)
O=C1COCC2(CN(Cc3ccsc3)C2)CN1Cc1cccc(OC(F)(F)F)c1,,17.2 µM (active)

Compound,"activity change, negative = inhibition",Potency
COc1ccc(Nc2cc(O)c3ncccc3c2)cc1,,0.75 µM (active)
COc1ccc2cc1Nc1ccc(cc1)C[C@H](NCc1ccc(C)o1)C(=O)N(C)[C@H](C(=O)NCCC(C)C)C2,,5.96 µM (active)
CCOc1ccc(C(=O)NCc2nc3cccnc3n2Cc2cccc(OC)c2)cc1,20.1% (inactive),
O=C1NCCCCCCN(Cc2ccncc2)[C@@H]2CN(C(=O)NC3CCCCC3)CC[C@@H]12,5.81% (inactive),
COc1ccc(Nc2cnc3ccc(-c4ccc(OC)c(OC)c4)nn23)cc1,,1.72 µM (active)
COc1cccc(NC(=O)c2cccc3c(=O)c4c([nH]c23)CCCC4)c1,,2.99 µM (active)
O=C(Nc1cccc(Oc2ccc(C(=O)O)c(C(=O)O)c2)c1)c1ccc(-c2ccccc2)cc1,11.3% (inactive),
COc1ccc(CCNC(=O)CC(c2ccccc2OC)c2c[nH]c3ccccc23)cc1OC (stereo not drawn),,13.3 µM (active)
COc1cccc(CN2CCC(N3CC(OCC4CC4)C34CCCCC4)CC2)n1 (stereo not drawn),,4.22 µM (active)
O=C1CCC2(CCN1)CCN(C(=O)C1CCCCC1)CC2,5.58% (inactive),
O=C(CCc1cc(Cl)no1)N1CCc2nc3cc(-c4ccccc4)[nH]n3c(=O)c2C1,-14.8% (inactive),
Cc1cccc(CSc2nn3c(=O)c(C)nnc3s2)c1,-11% (inactive),
CC(C)(C)c1ccc(C(=O)N2CCN(C(=O)c3nnn4c3COC(c3ccccc3)C4)CC2)cc1 (stereo not drawn),,10.6 µM (active)
Cc1cc(OC(C)C(=O)NCCc2c[nH]c3ccccc23)c2c(C)cc(=O)oc2c1 (stereo not drawn),,2.66 µM (active)
CCCCC(CC)CNC(=O)CCCCCn1c(=O)[nH]c2ccsc2c1=O (stereo not drawn),-7.19% (inactive),
Cc1ccccc1NC(=O)c1c(C)oc2ccc(O)c(CN(C)Cc3ccccc3)c12,,2.37 µM (active)
OC(CN1CCC(Cc2ccc(F)cc2)CC1)c1ccc(Cl)cc1 (stereo not drawn),-97.7% (inactive),
Cc1ccnc2nc(C(=O)Nc3cc(Cl)ccc3N3CCOCC3)nn12,,4.73 µM (active)
CC1CCCCN1c1ccc(N)cc1C(N)=O (stereo not drawn),20.7% (inactive),
COc1ccc2[nH]cc(CCNC(=O)C3(Cc4ccccc4)CCCCC(=O)N3)c2c1 (stereo not drawn),,5.96 µM (active)
CC(C)COC(=O)/C(C#N)=C\c1ccc(-c2ccccc2Cl)o1,21.3% (inactive),
CCN1CCC(OCCCNC(=O)C2(CCO)CC23CCOCC3)CC1 (stereo not drawn),10.7% (inactive),
CCC(=O)N1CCCCCCNC(=O)[C@@H]2C[C@@H](C(=O)N3CCN(c4ccccn4)CC3)C[C@@H]21,10.7% (inactive),
CC1(C)C(=O)N(CC2CCOCC2)[C@H]2CN(CCCc3ccccc3)C[C@@H]2[S+]1(=O)[O-],0% [at 43.1 µM] (inactive),

Compound,"activity change, negative = inhibition",Potency
COc1ccc(-n2cc(CNC3CCN(C)CC3)c(-c3cccc(F)c3)n2)cc1,,10.6 µM (active)
Cc1ccccc1C(=O)Nc1cccc(-c2nc3cccnc3s2)c1,6.23% (inactive),
CCOc1cc(C2c3c(oc4ccccc4c3=O)C(=O)N2Cc2ccc3c(c2)OCO3)ccc1O (stereo not drawn),7.62% (inactive),
CCOCCCNC(=O)CN1C(=O)c2c(c3ccccc3n2C)C1c1ccc(OC)cc1 (stereo not drawn),0% (inactive),
COc1ccc(NC(=O)c2ccc(-c3nnc4ccc(NC(=O)C5CCC5)cn34)cc2)cc1,,4.22 µM (active)
COc1cccc(OC)c1C(=O)Nc1cccc(-c2nc3cc(C)cc(C)c3o2)c1,46.6% (inactive),
CCOc1ccc(-c2cn3c(n2)sc2cc(C(=O)NC(C)C45CC6CC(CC(C6)C4)C5)ccc23)cc1 (stereo not drawn),,5.96 µM (active)
Fc1ccc(Oc2nc(-c3ccccn3)nc3ccccc23)cc1,,13.3 µM (active)
CCn1nc(C)c(-c2cc(C(=O)NCCc3noc(-c4ccccc4)n3)no2)c1C,-0.509% (inactive),
COc1cccc(OC)c1C(=O)NC(=S)Nc1ccc2c(c1)C(=O)N(C)C2=O,,0.944 µM (active)
CNC(=O)[C@@H]1C[C@H](Oc2cccnc2)CN1S(=O)(=O)c1ccc2c(c1)CCC2,10.2% (inactive),
CC(C)(C)C1CCC2(CC1)NC(=O)N(CC(=O)NC1CCCCC1)C2=O (stereo not drawn),7.63% (inactive),
O=C(NC1C[C@H]2CC[C@@H](C1)N2C(=O)c1ccco1)c1ccncc1 (stereo partly drawn),20% (inactive),
COc1cnc(-c2ccccn2)nc1Sc1c(Cl)cccc1Cl,,2.99 µM (active)
CN1CCCCC(CC(=O)NCCc2ccccc2)C1=O (stereo not drawn),19.6% (inactive),
CCOC(=O)c1c(C)[nH]c2c1-c1ccccc1C(=O)C2=O,,2.37 µM (active)
Cc1ccc(S(=O)(=O)N2CCC(C(=O)NC3CCCC3)CC2)cc1Cl,-26.1% (inactive),
C=CCN(Cc1ccccc1OCC)C(=O)c1ccc(N(C)S(C)(=O)=O)cc1,4.22% (inactive),
c1ccc(Oc2nc(-c3ccccn3)nc3ccccc23)cc1,,7.5 µM (active)
CCCCOc1ccc(NC2=NC3(CCCCC3)N=C(N)N2)cc1,,8.41 µM (active)
Cc1cccc(C)c1-n1ncc(C(=O)NCCCN2CCC(C)CC2)c1C1CCN(C(=O)OC(C)(C)C)CC1,,15 µM (active)
